PubChem BioAssay (NCATS)
Inconclusive results are not listed. The source made the active and inactive calls. Unless noted, the call rests on the fitted dose curve.

Legend:
[1] = qHTS assay for small molecule agonists of retinoid X receptor alpha signaling (AID 588544); conditions: HEK293T RXRa-UAS-bla, beta-lactamase reporter, 18 h; 530 nm emission;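 on activation: 0% = DMSO basal wells and 100% = reference agonist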
[2] = target: Retinoic acid receptor RXR-alpha (Homo sapiens) (UniProt P19793); test: as above; conditions: HEK293T RXRa-UAS-bla, beta-lactamase reporter, 18 h; series mostly up to 76.7 µM
[3] = target: Thyroid hormone receptor beta (Homo sapiens) (UniProt P10828); test: qHTS assay for small molecule agonists of thyroid hormone receptor beta signaling (AID 588545); conditions: TR-UAS-bla GripTite HEK 293, beta-lactamase ratio, agonist mode, 18 h, percent of T3 response, DMSO as zero; series mostly up to 76.7 µM;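 further: 0% = DMSO only and 100% = 10 nM T3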
In short: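 Beta-lactamase reporter activity under TR response element control is measured in HEK 293 cells after 18 hrs compound exposure. Signal is ratiometric CCF4 fluorescence, 460/530 nm.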

[4] = qHTS assay for small molecule antagonists of retinoid X receptor alpha signaling (AID 588546; active means well fitted inhibition curve with a large enough effect in the signal ratio, with a control signal flat, not every such curve was filed as active; the % refers to the signal ratio;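 further: cells stimulated with 9-cis-retinoic acid as agonist; on the % scale 0 is the no-effect control and ±100 the full control effect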); conditions: HEK293T RXRa-UAS-bla, beta-lactamase ratio, antagonist mode; measured here: W530 green channel, cytotoxicity proxy
In short: (§1)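 Beta-lactamase reporter inhibition, read as CCF4 fluorescence ratio (ex 405, em 460/530 nm) after 2 h at RT. HEK293T UAS-bla cells, 2500/well, were stimulated with 9-cis-RA at 500 or 100 nM final alongside test compound for 18 h at 37 C.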

[5] = target: Retinoic acid receptor RXR-alpha (Homo sapiens) (UniProt P19793); test: as above; conditions: HEK293T RXRa-UAS-bla, beta-lactamase ratio, antagonist mode
In short: as §1

[6] = target: Thyroid hormone receptor beta (Homo sapiens) (UniProt P10828); test: qHTS assay for small molecule antagonists of thyroid hormone receptor beta signaling (AID 588547; active means well fitted inhibition curve with a large enough effect in the signal ratio, with a control signal flat, not every such curve was filed as active; the % refers to the signal ratio;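 further: cells stimulated with 0.4 nM T3 agonist during compound exposure; on the % scale 0 is the no-effect control and ±100 the full control effect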); conditions: TR-UAS-bla HEK293, beta-lactamase ratio, antagonist mode, 18 h
In short: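 Inhibition of T3-driven (0.4nM final) beta-lactamase reporter activity was measured over 0.59 nM to 92 uM compound after 18 h at 37 C. The cells were GripTite HEK293 TR-UAS-bla in charcoal/dextran-stripped serum, with CCF4 ratio read-out and IC50 from Hill fits.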

[7] = target: Voltage-gated inwardly rectifying potassium channel KCNH2 (Homo sapiens) (UniProt Q12809); test: qHTS Assay for Small Molecule Inhibitors of the Human hERG Channel Activity (AID 588834; active means well fitted inhibition curve with a large enough effect;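 further: top concentration of the series differs between compounds; on the % scale 0 is the no-effect control and ±100 the full control effect; lower thallium flux fluorescence means stronger hERG block; nearly all actives have a fitted effect of over 50% in size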); conditions: U2OS BacMam hERG, FluxOR thallium flux fluorescence; series mostly up to 92.2 µM
In short: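 Blockade is seen as reduced FluxOR thallium-flux fluorescence in U2OS cells expressing hERG from a BacMam construct, in Opti-MEM with 2% FCS. Concentration-response data fitted to the Hill equation for AC50.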

[8] = qHTS assay for small molecule agonists of the antioxidant response element (ARE) signaling pathway (AID 651741; active means well fitted activation curve with a large enough effect in the signal ratio; the % refers to the signal ratio; further: potency means the concentration at half of the fitted maximal effect; on activation: % of control where 0% means no effect); conditions: HepG2 ARE-bla reporter, beta-lactamase FRET ratio, 16 h; series mostly up to 96 µM
In short: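 Seeding 2,000 ARE-bla HepG2 cells per well preceded a 5 h incubation at 37 C/5% CO2 and a 16 h compound exposure at 37 C. Beta-lactamase reporter activity was then quantified by fluorescence after 2 h with LiveBLAzer B/G FRET substrate.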

[9] = qHTS assay for small molecule activators of the p53 signaling pathway (AID 651743; active means well fitted activation curve with a large enough effect in the signal ratio, not every such curve was filed as active; the % refers to the signal ratio; further: % of control where 0% means no effect); conditions: HCT-116 p53RE-bla, beta-lactamase FRET ratio, 16 h; stronger effect = higher value
In short: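 Screen for p53 pathway agonists uses stably transfected p53RE-bla HCT-116 cells, 4,000 per well, treated 16 h at 37 C with compounds in DMSO.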

[10] = qHTS assay for small molecule activators of the nuclear factor-kappa B (NF-kB) signaling pathway (AID 651749; active means well fitted activation curve with a large enough effect in the signal ratio; the % refers to the signal ratio; further: % of control where 0% means no effect); conditions: NF-kB-bla ME-180 cells, beta-lactamase FRET ratio, 16 h; stronger effect = higher value
In short: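 Stably transfected ME-180 line; NF-kB response element upstream of beta-lactamase. Treatment: compound or DMSO, 16 hr. Detection: fluorescent FRET substrate.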

Chain of Voltage-gated inwardly rectifying potassium channel KCNH2 (Homo sapiens) (Q12809 whole entry, looked up): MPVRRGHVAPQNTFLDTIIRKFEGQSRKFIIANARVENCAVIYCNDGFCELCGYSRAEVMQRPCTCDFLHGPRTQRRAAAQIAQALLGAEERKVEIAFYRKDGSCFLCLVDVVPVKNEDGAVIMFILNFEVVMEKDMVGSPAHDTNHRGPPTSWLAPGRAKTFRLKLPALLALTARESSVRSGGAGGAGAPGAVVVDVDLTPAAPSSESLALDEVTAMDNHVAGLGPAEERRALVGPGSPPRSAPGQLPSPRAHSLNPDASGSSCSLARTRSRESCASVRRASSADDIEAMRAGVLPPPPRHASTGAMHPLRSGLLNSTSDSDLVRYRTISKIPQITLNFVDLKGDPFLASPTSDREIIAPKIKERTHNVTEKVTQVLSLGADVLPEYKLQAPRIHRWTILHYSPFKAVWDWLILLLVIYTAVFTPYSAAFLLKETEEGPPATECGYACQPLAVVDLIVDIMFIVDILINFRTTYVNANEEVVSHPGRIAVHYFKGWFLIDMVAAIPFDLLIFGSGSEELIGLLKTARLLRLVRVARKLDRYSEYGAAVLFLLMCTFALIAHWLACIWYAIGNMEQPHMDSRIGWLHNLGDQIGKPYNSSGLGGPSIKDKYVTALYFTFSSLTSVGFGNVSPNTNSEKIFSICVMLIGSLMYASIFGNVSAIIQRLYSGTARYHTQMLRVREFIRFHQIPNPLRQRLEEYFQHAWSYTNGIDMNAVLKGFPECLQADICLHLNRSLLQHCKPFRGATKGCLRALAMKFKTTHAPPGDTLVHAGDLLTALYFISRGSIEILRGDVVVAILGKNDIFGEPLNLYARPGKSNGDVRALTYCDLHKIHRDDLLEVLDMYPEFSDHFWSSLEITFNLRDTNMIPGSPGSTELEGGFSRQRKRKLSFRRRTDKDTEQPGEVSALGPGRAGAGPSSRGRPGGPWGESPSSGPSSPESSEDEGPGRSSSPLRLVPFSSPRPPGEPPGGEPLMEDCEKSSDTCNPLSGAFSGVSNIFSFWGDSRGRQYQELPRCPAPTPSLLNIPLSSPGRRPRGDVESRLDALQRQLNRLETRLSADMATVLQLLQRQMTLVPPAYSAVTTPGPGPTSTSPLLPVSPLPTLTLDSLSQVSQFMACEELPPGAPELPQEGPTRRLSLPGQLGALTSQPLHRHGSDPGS
Chain of Thyroid hormone receptor beta (Homo sapiens) (P10828 whole entry, looked up): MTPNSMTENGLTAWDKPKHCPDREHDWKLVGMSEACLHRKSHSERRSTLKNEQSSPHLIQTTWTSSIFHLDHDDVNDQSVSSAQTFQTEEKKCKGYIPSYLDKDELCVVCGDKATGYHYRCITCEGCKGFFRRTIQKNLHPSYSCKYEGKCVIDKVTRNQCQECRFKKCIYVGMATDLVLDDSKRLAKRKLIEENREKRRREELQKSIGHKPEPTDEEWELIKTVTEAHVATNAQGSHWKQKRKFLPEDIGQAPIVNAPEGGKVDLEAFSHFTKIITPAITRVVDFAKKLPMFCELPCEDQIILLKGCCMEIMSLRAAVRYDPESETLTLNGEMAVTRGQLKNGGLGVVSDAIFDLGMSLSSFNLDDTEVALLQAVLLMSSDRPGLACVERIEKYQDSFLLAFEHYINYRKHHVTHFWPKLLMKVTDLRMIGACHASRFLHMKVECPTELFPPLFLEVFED
Chain of Retinoic acid receptor RXR-alpha (Homo sapiens) (P19793 whole entry, looked up): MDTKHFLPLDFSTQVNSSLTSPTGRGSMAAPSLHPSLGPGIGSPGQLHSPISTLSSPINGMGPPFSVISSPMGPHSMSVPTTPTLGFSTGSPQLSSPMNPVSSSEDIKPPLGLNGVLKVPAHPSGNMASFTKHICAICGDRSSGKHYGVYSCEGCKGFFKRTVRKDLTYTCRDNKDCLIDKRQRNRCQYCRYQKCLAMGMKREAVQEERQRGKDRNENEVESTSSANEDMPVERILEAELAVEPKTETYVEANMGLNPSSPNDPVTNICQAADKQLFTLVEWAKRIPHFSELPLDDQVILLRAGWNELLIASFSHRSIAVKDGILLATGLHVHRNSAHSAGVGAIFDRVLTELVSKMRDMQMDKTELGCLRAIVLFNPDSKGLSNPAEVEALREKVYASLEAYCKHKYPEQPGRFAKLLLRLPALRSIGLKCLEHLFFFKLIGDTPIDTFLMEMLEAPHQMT

Structure (SMILES) | max response [1] | outcome [2] | outcome [3] | max response [4] | max response [5] | activity change % (negative = inhibition) [6] | Potency [7] | Potency [8] | activation [9] | activation [10]
CCCOCC(C)OCC(C)O (centres undefined) | -0.324% | inactive | inactive | -4.87% | 13.7% (inactive) | 6.45% (inactive) | inactive | inactive | -5.61% (inactive) | –
Cc1ccc2c(c1[N+](=O)[O-])C(=O)c1ccccc1C2=O | -1.88% | inactive | inactive | -5.46% | -0.36% (inactive) | -11.5% (inactive) | inactive | 11.9 µM (active) | 7.91% (inactive) | -0.166% (inactive)
Cc1ccc(S(=O)(=O)NC2CCCCC2)cc1 | -12.2% | inactive | inactive | -7.45% | 11.2% (inactive) | -0.348% (inactive) | inactive | inactive | -2.24% (inactive) | -0.807% (inactive)
COC(=O)CCC(=O)OC | -2.46% | inactive | inactive | 1.7% | 6.03% (inactive) | 1.67% (inactive) | inactive | inactive | -2.9% (inactive) | 0.407% (inactive)
Cc1ccc2ncccc2c1 | -4.8% | inactive | inactive | -2.62% | 2.87% (inactive) | 1.73% (inactive) | inactive | inactive | -3.29% (inactive) | -1.62% (inactive)
Cc1cccc([N+](=O)[O-])c1C(=O)O | -20.5% | inactive | inactive | -4.5% | -0.976% (inactive) | 13.9% (inactive) | inactive | inactive | -3.44% (inactive) | –
C=C(C)C(=O)OC | -17.1% | inactive | inactive | -11.6% | -3.12% (inactive) | -1.4% (inactive) | inactive | inactive | -0.845% (inactive) | -2.84% (inactive)
Nc1cc(Cl)c([N+](=O)[O-])cc1O | -11.8% | inactive | inactive | -8.58% | -8.94% (inactive) | 14.2% (inactive) | inactive | 8.41 µM (active) | -0.259% (inactive) | 0.0071% (inactive)
CCC(O)C(C)(C)C (centres undefined) | -3.08% | inactive | inactive | -1.12% | -2.9% (inactive) | 9.28% (inactive) | inactive | inactive | -0.0168% (inactive) | -0.45% (inactive)
N#CCc1ccccc1[N+](=O)[O-] | -1.87% | inactive | inactive | 20.6% | -6.12% (inactive) | -13.4% (inactive) | inactive | 42.2 µM (active) | -2.66% (inactive) | –
C=CCCCC | -12.2% | inactive | inactive | -3.19% | -7.65% (inactive) | 9.97% (inactive) | inactive | inactive | 0.701% (inactive) | –
Cc1cccc2ccccc12 | -13.1% | inactive | inactive | -10.1% | 0.915% (inactive) | 12.2% (inactive) | inactive | inactive | -1.93% (inactive) | -1.12% (inactive)
CC(=O)c1cc(C)oc1C | -2.61% | inactive | inactive | 4.07% | 0.525% (inactive) | -4.91% (inactive) | inactive | inactive | -2.3% (inactive) | -0.373% (inactive)
CC/C=C1/OC(=O)c2ccccc21 | 0.089% | inactive | inactive | -8.24% | 8.95% (inactive) | 10.4% (inactive) | inactive | inactive | -1.64% (inactive) | -0.0092% (inactive)
CCC(C)=O | -3% | inactive | inactive | -3.56% | 0.0353% (inactive) | -18.3% (inactive) | inactive | inactive | -2.15% (inactive) | -1.44% (inactive)
C[C@@H]1O[C@@H](O[C@@H]2[C@@H](O)[C@H](OCCc3ccc(O)c(O)c3)O[C@H](CO[C@@H]3O[C@H](CO)[C@@H](O)[C@H](O)[C@H]3O)[C@H]2OC(=O)/C=C/c2ccc(O)c(O)c2)[C@H](O)[C@H](O)[C@H]1O | 0.999% | inactive | inactive | -0.609% | -6.94% (inactive) | 4.68% (inactive) | inactive | inactive | -0.671% (inactive) | -0.414% (inactive)
CC(=O)OCCC(C)C | -5.59% | inactive | inactive | -8.93% | 2.22% (inactive) | 8.77% (inactive) | inactive | inactive | -1.24% (inactive) | –
C1COC1 | -1.49% | inactive | inactive | -8.83% | 0.231% (inactive) | 14.8% (inactive) | inactive | inactive | 0.23% (inactive) | -0.645% (inactive)
CO[Si](CCCNCCC[Si](OC)(OC)OC)(OC)OC | 9.17% | inactive | inactive | 7.72% | 10.8% (inactive) | -0.795% (inactive) | inactive | inactive | 0.23% (inactive) | 0.71% (inactive)
Cc1cc(C)cc(O)c1 | 0.806% | inactive | inactive | -5.75% | 24.6% (inactive) | 2.53% (inactive) | inactive | inactive | -2.15% (inactive) | –
